# Data as given in ChEMBL document CHEMBL1961873, “Compounds: GSK PKIS; Assays: Nanosyn kinase panel” (2012).
# Legend:
# [1] = biological target: T1, Inhibitor of nuclear factor kappa-B kinase subunit epsilon (Homo sapiens) (UniProt Q14164); conditions: at 1 µM;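 also: reported values are averaged percent inhibition figures against human IKKε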
# T1 sequence (whole entry): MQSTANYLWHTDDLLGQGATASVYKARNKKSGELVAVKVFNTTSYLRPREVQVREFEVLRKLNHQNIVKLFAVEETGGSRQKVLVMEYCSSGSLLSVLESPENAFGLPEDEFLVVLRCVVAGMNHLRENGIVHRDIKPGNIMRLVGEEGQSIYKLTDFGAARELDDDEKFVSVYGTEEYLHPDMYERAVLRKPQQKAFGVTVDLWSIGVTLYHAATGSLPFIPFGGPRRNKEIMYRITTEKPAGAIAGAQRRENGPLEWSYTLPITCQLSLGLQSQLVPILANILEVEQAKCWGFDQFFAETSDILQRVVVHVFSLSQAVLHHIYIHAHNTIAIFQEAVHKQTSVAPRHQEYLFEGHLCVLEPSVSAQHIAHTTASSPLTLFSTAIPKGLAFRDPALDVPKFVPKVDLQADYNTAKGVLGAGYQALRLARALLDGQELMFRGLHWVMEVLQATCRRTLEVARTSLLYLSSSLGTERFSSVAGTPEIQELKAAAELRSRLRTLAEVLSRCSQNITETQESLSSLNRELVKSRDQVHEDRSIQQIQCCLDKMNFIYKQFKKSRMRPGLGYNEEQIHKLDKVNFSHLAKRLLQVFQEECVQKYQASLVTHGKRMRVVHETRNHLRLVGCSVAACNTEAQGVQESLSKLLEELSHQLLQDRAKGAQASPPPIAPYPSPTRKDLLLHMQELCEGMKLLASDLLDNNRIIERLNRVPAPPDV
# [2] = biological target: T2, Serine/threonine-protein kinase Nek1 (Homo sapiens) (UniProt Q96PY6); conditions: at 0.1 µM
# T2 sequence (whole entry): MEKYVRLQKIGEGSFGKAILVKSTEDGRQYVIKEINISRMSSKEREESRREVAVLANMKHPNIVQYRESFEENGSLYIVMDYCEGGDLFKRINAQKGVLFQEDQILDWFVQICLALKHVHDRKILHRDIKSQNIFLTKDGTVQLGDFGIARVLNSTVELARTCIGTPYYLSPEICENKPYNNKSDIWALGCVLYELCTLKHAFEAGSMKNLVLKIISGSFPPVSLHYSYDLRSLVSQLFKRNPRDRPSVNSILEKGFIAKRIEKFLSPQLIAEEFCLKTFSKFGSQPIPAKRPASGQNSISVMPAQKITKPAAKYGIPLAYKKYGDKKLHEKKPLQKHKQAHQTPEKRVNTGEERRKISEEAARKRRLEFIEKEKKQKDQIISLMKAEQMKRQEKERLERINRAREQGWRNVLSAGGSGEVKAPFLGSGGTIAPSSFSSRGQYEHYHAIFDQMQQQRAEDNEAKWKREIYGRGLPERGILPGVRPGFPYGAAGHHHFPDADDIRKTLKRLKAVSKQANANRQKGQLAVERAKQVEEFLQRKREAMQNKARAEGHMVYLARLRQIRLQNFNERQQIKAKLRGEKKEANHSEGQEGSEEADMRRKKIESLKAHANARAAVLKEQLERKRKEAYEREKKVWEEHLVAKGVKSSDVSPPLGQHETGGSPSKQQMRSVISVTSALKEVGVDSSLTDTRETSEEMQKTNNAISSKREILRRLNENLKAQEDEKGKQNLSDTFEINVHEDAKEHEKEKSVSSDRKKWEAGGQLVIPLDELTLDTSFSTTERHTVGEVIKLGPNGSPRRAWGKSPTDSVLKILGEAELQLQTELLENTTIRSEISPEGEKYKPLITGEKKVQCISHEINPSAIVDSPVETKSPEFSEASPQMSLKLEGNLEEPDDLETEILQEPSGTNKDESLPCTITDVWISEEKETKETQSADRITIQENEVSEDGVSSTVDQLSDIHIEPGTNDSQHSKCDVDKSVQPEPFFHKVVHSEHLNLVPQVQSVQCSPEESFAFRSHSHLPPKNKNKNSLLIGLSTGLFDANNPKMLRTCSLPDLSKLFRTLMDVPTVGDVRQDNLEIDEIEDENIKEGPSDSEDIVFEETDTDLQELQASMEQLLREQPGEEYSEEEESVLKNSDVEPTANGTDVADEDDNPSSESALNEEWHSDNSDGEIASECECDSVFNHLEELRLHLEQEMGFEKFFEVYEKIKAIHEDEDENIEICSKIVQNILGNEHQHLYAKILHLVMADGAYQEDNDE
# [3] = biological target: T2, Serine/threonine-protein kinase Nek1 (Homo sapiens); conditions: at 1 µM
# [4] = biological target: T3, Serine/threonine-protein kinase Nek2 (Homo sapiens) (UniProt P51955); conditions: at 0.1 µM
# T3 sequence (whole entry): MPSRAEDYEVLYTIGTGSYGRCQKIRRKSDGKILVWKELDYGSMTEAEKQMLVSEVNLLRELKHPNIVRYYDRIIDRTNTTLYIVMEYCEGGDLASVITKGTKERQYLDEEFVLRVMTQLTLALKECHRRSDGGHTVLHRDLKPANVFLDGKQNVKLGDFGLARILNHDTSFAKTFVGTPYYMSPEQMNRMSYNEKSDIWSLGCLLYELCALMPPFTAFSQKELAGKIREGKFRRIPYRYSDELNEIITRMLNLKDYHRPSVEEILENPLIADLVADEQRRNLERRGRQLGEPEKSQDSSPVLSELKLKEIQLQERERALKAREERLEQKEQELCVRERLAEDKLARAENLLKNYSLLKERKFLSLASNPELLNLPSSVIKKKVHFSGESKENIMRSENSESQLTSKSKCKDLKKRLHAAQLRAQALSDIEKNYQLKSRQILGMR
# [5] = biological target: T3, Serine/threonine-protein kinase Nek2 (Homo sapiens); conditions: at 1 µM
# [6] = biological target: Serine/threonine-protein kinase Nek6 (Homo sapiens) (UniProt Q9HC98); conditions: at 0.1 µM
# Sequence of Serine/threonine-protein kinase Nek6 (Homo sapiens) (Q9HC98 whole entry): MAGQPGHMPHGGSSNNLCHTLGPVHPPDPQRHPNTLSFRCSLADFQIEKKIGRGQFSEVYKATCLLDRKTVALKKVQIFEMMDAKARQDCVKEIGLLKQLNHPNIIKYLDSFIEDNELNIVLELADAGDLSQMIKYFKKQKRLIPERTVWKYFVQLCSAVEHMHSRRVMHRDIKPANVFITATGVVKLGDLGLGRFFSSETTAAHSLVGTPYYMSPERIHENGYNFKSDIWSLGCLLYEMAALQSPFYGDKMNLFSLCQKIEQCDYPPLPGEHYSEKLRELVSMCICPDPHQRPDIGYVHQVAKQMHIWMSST
# [7] = biological target: Serine/threonine-protein kinase Nek6 (Homo sapiens) (UniProt Q9HC98); conditions: at 1 µM
# [8] = biological target: Serine/threonine-protein kinase Nek7 (Homo sapiens) (UniProt Q8TDX7); conditions: at 0.1 µM
# Sequence of Serine/threonine-protein kinase Nek7 (Homo sapiens) (Q8TDX7 whole entry, looked up): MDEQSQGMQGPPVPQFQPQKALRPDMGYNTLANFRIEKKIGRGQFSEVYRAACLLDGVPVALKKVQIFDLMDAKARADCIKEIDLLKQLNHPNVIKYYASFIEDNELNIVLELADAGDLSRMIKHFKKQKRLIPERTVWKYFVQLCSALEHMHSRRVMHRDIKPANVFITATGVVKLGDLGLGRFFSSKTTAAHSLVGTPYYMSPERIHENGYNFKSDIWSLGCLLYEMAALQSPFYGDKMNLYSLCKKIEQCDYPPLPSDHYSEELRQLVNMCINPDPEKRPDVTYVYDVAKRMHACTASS
# [9] = biological target: Serine/threonine-protein kinase Nek7 (Homo sapiens) (UniProt Q8TDX7); conditions: at 1 µM
# [10] = biological target: T4, Serine/threonine-protein kinase Nek9 (Homo sapiens) (UniProt Q8TD19); conditions: at 0.1 µM
# T4 sequence (whole entry): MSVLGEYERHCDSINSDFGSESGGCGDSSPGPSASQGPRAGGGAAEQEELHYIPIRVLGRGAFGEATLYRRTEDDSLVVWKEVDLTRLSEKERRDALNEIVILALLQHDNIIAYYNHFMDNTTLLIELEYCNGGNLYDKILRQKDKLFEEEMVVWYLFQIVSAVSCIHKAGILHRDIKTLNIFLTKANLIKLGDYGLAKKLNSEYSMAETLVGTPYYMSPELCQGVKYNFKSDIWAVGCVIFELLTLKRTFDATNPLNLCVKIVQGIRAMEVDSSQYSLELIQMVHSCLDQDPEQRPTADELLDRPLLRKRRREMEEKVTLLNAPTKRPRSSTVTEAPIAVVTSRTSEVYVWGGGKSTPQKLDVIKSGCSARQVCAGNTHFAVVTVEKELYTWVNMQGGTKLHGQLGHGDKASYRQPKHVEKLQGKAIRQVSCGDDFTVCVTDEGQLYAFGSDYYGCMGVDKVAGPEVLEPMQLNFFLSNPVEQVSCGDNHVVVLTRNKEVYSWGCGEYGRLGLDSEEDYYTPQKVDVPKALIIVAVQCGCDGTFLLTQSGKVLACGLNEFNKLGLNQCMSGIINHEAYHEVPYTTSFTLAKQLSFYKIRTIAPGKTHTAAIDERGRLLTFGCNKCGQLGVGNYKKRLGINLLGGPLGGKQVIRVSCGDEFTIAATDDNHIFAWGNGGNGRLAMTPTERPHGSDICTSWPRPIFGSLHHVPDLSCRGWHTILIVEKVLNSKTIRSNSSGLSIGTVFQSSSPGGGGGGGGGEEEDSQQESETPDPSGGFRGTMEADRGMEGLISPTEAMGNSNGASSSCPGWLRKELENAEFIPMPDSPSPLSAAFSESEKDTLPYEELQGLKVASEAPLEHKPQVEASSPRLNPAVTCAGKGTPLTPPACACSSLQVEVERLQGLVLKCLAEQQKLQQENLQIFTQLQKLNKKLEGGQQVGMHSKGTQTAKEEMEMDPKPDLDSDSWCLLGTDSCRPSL
# [11] = biological target: T4, Serine/threonine-protein kinase Nek9 (Homo sapiens); conditions: at 1 µM
# [12] = biological target: Serine/threonine-protein kinase PLK1 (Homo sapiens) (UniProt P53350); conditions: at 0.1 µM
# Sequence of Serine/threonine-protein kinase PLK1 (Homo sapiens) (P53350 whole entry): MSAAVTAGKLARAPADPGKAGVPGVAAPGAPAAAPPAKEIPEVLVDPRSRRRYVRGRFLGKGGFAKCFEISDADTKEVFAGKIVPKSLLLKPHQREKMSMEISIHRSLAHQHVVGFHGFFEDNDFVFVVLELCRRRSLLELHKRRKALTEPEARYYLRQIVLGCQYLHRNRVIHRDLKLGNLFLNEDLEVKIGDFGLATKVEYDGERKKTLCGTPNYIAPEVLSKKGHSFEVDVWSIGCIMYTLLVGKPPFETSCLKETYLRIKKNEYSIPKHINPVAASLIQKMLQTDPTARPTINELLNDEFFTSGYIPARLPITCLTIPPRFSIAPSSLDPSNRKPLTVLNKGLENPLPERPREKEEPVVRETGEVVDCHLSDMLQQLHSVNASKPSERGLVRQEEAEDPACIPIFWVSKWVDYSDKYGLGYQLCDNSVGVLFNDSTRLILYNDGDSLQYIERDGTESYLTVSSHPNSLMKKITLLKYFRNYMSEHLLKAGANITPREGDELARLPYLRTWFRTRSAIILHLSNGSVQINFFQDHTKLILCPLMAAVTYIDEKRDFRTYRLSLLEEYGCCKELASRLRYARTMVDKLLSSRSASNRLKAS
# [13] = biological target: Serine/threonine-protein kinase PLK1 (Homo sapiens) (UniProt P53350); conditions: at 1 µM
# [14] = biological target: T5, Dual specificity protein kinase TTK (Homo sapiens) (UniProt P33981); conditions: at 0.1 µM
# T5 sequence (whole entry): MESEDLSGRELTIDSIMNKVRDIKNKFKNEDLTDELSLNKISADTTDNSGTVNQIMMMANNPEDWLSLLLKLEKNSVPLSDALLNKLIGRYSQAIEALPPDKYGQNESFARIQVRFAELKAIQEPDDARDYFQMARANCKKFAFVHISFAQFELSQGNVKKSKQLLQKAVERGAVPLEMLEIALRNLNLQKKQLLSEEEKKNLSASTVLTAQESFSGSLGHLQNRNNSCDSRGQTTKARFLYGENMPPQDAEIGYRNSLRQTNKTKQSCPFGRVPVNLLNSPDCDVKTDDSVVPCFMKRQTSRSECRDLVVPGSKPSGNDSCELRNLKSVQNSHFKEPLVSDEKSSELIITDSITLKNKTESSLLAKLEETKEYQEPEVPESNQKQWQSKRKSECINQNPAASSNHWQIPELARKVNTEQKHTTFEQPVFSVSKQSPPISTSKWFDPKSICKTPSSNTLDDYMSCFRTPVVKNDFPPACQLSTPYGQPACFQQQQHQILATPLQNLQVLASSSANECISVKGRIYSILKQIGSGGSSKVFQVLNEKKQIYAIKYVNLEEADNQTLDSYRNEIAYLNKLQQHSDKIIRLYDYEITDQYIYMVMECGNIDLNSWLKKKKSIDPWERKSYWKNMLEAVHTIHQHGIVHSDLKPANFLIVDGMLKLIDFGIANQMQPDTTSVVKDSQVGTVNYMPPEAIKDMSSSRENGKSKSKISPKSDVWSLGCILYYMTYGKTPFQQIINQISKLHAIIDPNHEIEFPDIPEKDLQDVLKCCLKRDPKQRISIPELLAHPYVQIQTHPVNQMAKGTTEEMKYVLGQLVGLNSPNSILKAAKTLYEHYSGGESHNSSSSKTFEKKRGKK
# [15] = tested on: T6, Receptor-type tyrosine-protein kinase FLT3 (Homo sapiens), P36888 [D835Y]; conditions: at 1 µM
# T6 sequence (whole entry): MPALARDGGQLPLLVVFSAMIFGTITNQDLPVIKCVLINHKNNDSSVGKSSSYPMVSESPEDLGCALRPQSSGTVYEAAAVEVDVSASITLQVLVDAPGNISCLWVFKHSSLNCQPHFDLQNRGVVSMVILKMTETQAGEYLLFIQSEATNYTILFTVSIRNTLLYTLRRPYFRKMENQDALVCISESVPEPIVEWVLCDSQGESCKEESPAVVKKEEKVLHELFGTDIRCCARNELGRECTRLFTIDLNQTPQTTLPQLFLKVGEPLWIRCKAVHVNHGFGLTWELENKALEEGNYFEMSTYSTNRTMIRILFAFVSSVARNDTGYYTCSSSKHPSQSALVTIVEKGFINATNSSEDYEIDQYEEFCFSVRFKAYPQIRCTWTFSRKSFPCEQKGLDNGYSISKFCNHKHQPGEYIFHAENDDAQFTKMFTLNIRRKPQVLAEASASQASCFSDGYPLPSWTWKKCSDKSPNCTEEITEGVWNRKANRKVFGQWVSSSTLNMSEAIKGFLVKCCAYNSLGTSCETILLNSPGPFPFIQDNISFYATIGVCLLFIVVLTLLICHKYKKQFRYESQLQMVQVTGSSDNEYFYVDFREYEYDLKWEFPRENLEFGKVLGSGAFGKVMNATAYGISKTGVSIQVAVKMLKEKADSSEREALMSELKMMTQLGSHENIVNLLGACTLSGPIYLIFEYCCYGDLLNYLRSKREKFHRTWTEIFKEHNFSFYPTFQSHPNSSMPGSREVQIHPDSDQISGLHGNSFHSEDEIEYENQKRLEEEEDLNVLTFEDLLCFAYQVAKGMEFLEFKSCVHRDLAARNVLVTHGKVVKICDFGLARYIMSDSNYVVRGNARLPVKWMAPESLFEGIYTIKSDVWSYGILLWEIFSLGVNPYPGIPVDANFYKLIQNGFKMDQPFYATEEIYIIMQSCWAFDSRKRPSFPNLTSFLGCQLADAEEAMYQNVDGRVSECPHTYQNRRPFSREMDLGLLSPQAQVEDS
# [16] = biological target: Vascular endothelial growth factor receptor 3 (Homo sapiens) (UniProt P35916); conditions: at 0.1 µM
# Sequence of Vascular endothelial growth factor receptor 3 (Homo sapiens) (P35916 whole entry): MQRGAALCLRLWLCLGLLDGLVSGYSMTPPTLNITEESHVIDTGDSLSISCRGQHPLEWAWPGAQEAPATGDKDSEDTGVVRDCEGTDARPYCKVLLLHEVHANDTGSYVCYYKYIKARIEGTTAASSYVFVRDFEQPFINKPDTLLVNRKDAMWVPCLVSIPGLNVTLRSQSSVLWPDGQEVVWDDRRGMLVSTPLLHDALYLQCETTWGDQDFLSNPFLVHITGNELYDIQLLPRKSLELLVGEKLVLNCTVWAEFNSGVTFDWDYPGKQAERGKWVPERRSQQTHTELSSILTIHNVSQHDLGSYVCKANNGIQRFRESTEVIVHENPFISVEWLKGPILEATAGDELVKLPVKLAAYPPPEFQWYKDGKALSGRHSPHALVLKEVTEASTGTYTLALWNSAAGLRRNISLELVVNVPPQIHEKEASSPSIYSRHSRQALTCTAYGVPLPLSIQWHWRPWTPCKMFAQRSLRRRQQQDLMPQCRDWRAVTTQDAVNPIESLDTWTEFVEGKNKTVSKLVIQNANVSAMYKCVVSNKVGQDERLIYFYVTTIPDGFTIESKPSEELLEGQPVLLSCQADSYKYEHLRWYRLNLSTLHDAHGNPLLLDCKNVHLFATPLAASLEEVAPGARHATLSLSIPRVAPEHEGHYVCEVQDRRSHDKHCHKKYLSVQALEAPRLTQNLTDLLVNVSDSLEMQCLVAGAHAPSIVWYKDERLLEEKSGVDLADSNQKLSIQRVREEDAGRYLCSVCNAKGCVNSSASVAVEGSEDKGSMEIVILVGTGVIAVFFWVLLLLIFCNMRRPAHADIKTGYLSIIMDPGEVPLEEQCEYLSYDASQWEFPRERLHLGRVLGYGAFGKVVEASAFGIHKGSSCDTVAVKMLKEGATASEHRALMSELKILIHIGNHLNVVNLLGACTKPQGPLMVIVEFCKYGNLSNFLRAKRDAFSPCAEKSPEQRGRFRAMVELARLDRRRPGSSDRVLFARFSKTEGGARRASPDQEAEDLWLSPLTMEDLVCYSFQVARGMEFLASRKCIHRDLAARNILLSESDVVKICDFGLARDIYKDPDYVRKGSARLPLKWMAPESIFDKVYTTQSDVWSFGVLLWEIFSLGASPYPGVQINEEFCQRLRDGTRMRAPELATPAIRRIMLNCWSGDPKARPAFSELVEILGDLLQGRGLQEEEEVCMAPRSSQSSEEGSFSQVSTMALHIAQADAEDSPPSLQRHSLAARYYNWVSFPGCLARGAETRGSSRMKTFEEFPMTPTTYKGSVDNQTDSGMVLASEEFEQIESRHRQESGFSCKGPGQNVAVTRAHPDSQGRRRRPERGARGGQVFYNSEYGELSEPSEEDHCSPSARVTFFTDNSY
# [17] = biological target: Vascular endothelial growth factor receptor 3 (Homo sapiens) (UniProt P35916); conditions: at 1 µM
# [18] = biological target: Macrophage colony-stimulating factor 1 receptor (Homo sapiens) (UniProt P07333); conditions: at 0.1 µM
# Sequence of Macrophage colony-stimulating factor 1 receptor (Homo sapiens) (P07333 whole entry): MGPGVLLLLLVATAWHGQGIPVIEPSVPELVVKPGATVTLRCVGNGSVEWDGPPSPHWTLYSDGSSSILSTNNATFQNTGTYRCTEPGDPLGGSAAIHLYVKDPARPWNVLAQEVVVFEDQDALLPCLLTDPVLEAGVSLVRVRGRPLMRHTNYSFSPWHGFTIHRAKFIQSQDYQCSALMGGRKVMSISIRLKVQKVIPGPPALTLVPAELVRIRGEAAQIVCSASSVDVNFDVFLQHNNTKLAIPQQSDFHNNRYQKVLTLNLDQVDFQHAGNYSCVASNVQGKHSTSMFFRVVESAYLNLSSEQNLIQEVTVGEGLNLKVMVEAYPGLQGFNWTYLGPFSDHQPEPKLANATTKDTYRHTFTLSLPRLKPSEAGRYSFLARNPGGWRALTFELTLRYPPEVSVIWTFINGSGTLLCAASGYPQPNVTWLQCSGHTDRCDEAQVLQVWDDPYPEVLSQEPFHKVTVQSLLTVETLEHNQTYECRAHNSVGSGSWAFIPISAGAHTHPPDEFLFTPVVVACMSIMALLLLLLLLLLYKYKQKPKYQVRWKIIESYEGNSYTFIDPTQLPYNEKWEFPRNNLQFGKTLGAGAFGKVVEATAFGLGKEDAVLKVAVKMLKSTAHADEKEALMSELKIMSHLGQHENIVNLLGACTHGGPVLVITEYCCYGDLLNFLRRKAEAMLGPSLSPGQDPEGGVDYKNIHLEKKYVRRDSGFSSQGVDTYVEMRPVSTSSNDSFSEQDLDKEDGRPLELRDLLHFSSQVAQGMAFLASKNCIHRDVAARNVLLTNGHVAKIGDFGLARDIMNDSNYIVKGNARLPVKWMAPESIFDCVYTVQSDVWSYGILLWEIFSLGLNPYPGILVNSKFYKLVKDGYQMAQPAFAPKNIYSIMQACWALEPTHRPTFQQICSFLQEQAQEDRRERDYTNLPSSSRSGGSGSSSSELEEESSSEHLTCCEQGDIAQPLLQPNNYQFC
# [19] = biological target: Macrophage colony-stimulating factor 1 receptor (Homo sapiens) (UniProt P07333); conditions: at 1 µM
# [20] = biological target: Tyrosine-protein kinase Fyn (Homo sapiens) (UniProt P06241); conditions: at 0.1 µM
# Sequence of Tyrosine-protein kinase Fyn (Homo sapiens) (P06241 2-537 limits assumed): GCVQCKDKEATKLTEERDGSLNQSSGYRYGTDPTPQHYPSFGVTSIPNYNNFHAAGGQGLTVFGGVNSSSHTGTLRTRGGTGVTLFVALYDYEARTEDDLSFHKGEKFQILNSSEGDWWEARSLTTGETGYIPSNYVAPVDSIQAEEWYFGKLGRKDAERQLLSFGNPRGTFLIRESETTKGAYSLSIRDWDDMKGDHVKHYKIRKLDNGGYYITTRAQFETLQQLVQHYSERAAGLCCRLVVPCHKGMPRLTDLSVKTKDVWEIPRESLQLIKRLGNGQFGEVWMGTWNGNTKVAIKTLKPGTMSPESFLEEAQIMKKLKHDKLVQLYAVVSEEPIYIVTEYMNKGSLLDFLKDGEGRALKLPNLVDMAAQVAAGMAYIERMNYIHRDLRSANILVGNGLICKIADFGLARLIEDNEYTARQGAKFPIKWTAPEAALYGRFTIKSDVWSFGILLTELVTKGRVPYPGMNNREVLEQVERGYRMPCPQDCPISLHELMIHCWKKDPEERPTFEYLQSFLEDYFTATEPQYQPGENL
Compound,inhibition [1],inhibition [2],inhibition [3],inhibition [4],inhibition [5],inhibition [6],inhibition [7],inhibition [8],inhibition [9],inhibition [10],inhibition [11],inhibition [12],inhibition [13],inhibition [14],inhibition [15],inhibition [16],inhibition [17],inhibition [18],inhibition [19],inhibition [20]
Fc1cccc(COc2ccc(Nc3ncnc4sc(-c5ccco5)cc34)cc2Cl)c1,4.97%,1.98%,3.24%,3.69%,5.99%,1.71%,2.07%,2.72%,4.26%,10.3%,8.43%,6.82%,4.61%,6.94%,0.69%,1.58%,3.49%,0.84%,8.62%,0.36%
CNC(=O)c1cncc(/C=C/c2ccccc2Cl)c1,2.69%,-0.35%,1.83%,-0.6%,-0.78%,1.4%,5.65%,-1.23%,-1.28%,1.21%,3.22%,-0.94%,-0.72%,1.16%,7.46%,15.2%,13.6%,3.45%,4.05%,2.42%
Cc1cccc(Nc2ncc(-c3ccccc3)o2)c1,6.48%,4.04%,3.56%,3.46%,3.62%,0.75%,2.04%,2.47%,4.58%,8.57%,4.73%,2.24%,6.33%,6.38%,18.6%,5.49%,9.11%,9.54%,25.7%,3.07%
